The campaign covered roughly 330,000 compounds. About 520 (0.16%) were called active.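 How the source made its calls: active means inhibition of at least 50% in every replicate; inconclusive means best replicate reaches 50% inhibition but some replicates fall short; inactive means the rest.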 What follows is part of a selection rich in actives, with near analogues and random picks from the rest.
What follows are compounds tested against Histone acetyltransferase RTT109 (Candida albicans (strain SC5314 / ATCC MYA-2876)) (UniProt Q5AAJ8) (assay: Rtt109-Vps75 histone acetyltransferase blockade – biochemical, ThioGlo CoA-SH fluorescence, plate reader, primary screen (AID 540336)). Details: purified Rtt109/Vps75, ThioGlo CoA-SH fluorescence, 4 h; at 34.9 µM; active compounds read high.
Sequence of Histone acetyltransferase RTT109 (Candida albicans (strain SC5314 / ATCC MYA-2876)) (Q5AAJ8 whole entry, looked up): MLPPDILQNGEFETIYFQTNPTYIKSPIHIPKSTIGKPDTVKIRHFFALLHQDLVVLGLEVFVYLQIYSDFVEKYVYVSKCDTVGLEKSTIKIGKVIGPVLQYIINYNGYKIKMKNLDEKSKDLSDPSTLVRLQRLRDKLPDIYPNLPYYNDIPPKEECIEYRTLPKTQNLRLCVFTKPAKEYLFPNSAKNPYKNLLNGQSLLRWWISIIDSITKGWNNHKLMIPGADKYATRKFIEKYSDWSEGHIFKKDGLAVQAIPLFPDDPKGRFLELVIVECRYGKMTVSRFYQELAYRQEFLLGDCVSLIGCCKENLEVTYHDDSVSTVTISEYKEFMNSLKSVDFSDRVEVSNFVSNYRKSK

inhibition, active:
Oc1c(C(c2ccccn2)N2CCOCC2)ccc2cccnc12 (stereo unspecified) 51.7%
COC(=O)/C=C\C(=O)Nc1cccc([N+](=O)[O-])c1 68.2%
CCn1c(SCC(=O)Nc2ccc(Br)cc2)nc2sc3c(c2c1=O)CCN(C)C3 51.8%
COc1ccc(-n2nc3c(c2NC(=O)c2ccc(N4C(=O)CCC4=O)cc2)CSC3)cc1 57.3%
Oc1c(Cl)cc(Cl)c(Cl)c1Cc1c(O)c(Cl)cc(Cl)c1Cl 70.6%
O=C(Nc1ccccc1Cl)/C(Cl)=C(\Cl)S(=O)c1ccccc1 (stereo unspecified) 136%
C=CCNC(=O)C1CC2c3ccccc3C1c1ccccc12 (stereo unspecified) 50.9%
O=c1[nH]c2ccccc2n2c(-c3ccccc3)nnc12 127%

inhibition, inactive:
CC1(C)N=C(N)NC(Nc2ccc(Cl)cc2)=N1 -1.08%
CC(C=Cc1ccccc1)=NNS(=O)(=O)c1ccc([N+](=O)[O-])cc1 -0.601%
COc1cccc(CNC(=O)CCCC(=O)Nc2cccc([N+](=O)[O-])c2)c1 -7.21%
CN(C)CCNC(=O)c1ccc(Cl)c2cc3ccccc3nc12 0.27%
C=CCNC(=O)C1CC=CCC1C(=O)O (stereo unspecified) -1.04%
C=CCOC(=O)N1CCC2CC1c1cc(-c3ccc(OC)cc3)ccc12 (stereo unspecified) -3.1%
O=C(OC12CC3CC(CC(C3)C1)C2)c1ccc(NCc2cc(O)ccc2O)cc1 -1.56%
CC1(C)CC(CCC(=O)Nc2ccccc2Cl)C(=O)O1 (stereo unspecified) -18.6%
CC/C(=C(/c1ccccc1)c1ccc(OCC[N+](C)(C)C)cc1)c1ccccc1 -16.1%
COc1ccc(CNCCCn2cnc3c(OCc4ccccc4)ncnc32)cc1 -0.493%
COc1ccc(/C=C2\SC(=O)N(CCC(=O)NC3CCS(=O)(=O)C3)C2=O)cc1 (stereo unspecified) 11.3%
CCOc1cc2ccccc2cc1C(=O)Nc1ccccn1 -0.763%
Cc1ccc(C(=O)O)c(NC=O)c1OCc1ccccc1 2.64%
CC(C)c1cc(CN2CCOCC2)cc(C(C)C)c1O -6.21%
COC(=O)c1c(C)oc2ccc(N(C(=O)Oc3ccccc3)S(=O)(=O)c3ccccc3)cc12 0.88%
CCOc1ccc(-n2c(SCC(=O)OC)nc3sc4c(c3c2=O)CCN(C)C4)cc1 -6.79%
Cc1cccc(C=CC(=O)c2ccc(Cl)cc2)c1 -3.33%
CCNC(=S)NCC 3.05%
O=C1/C(=C\c2ccc([N+](=O)[O-])cc2)CS(=O)(=O)C/C1=C/c1ccc([N+](=O)[O-])cc1 -5.87%
COc1ccc2c(c1)c(=Cc1ccc(N(C)C)cc1)c1cc(-c3ccccc3)[n+](C)n12 14.8%
CC(=O)Nc1ccc(NC(=O)COc2ccccc2C(=O)Nc2cccc(Cl)c2Cl)cc1 -5.99%
O=C(Nc1ccc(S(=O)(=O)N2CCOCC2)cc1)C1CCN(S(=O)(=O)c2ccc(Cl)cc2)CC1 1.41%
O=C(NCC(=O)N1CCCC(C(F)(F)F)C1)c1ccccc1F (stereo unspecified) -12.6%
O=C(Nc1c(Br)cc2c(c1Br)Cc1ccccc1-2)C(F)(F)F -19.3%
CC(=O)Oc1ccc(OC(C)=O)c2c1C1C=CC2CC1 -1.25%
COc1cccc(/C=N/Nc2ccc(S(=O)(=O)Nc3ccccc3C(=O)O)cc2[N+](=O)[O-])c1O 31.2%
O=C(Nc1ccccc1Cl)c1ccccc1S(=O)(=O)c1ccccc1[N+](=O)[O-] 22.9%
COc1cc2c(cc1OC)C(Nc1ccc(S(N)(=O)=O)cc1)=NC(C)(C)C2 -0.292%
O=[N+]([O-])c1ccc(N=NNc2ccc([N+](=O)[O-])cc2)cc1 2.16%
Oc1cccc(CCc2ccccn2)c1 -14.8%
CC12CCCCC1=CC(=O)CC2 (stereo unspecified) -10.3%
Cc1ccc(S(=O)(=O)n2oc(=O)c(C3CCCCC3)c2N)cc1 0.705%
COc1cccc2sc(N(CCCN(C)C)C(=O)C(c3ccccc3)c3ccccc3)nc12 -2%
O=C(OCCOc1ccccc1Cl)c1cc(S(=O)(=O)N2CCCCC2)ccc1N1CCOCC1 2.25%
O=C(Nc1ccc2c(c1)OCCO2)C1CCCC1 -1.87%
O=C(NC(Cc1ccccc1)C(=O)N1CCCC(C(F)(F)F)C1)c1ccccc1 (stereo unspecified) 8.65%
COc1ccc(CCNC(=O)c2ccc(NC(=O)CC3SC(N4CCCCC4)=NC3=O)cc2)cc1OC (stereo unspecified) 9.04%
Cn1cc(C2OC(=O)c3ccccc32)c2ccccc21 (stereo unspecified) 0.802%
Cn1c(=O)[nH]c2c(c(C(=O)O)nn2C)c1=O 7.13%
COc1ccc(CC(=O)NC(C)c2ccc(Cl)c(Cl)c2)cc1S(=O)(=O)N1CCOCC1 (stereo unspecified) -2.98%
NNc1cccc(C=Cc2ccccc2)cc1=O 9.21%
CC(=O)OCC(=O)C1(O)CCC2C3CC(C)C4=CC(=O)CCC4(C)C3C(O)CC21C (stereo unspecified) -0.0615%
O=C(OCCOc1ccccc1F)c1cc(S(=O)(=O)N2CCOCC2)ccc1F -4.81%
COc1ccc(Cn2cc(CN3CCS(=O)(=O)N(Cc4ccc(-c5cccc(Cl)c5)cc4)C(C)C3=O)nn2)cc1 (stereo unspecified) 11.2%
Cc1ccc(C(C[N+](=O)[O-])c2c(C)cc3ccccn23)cc1 (stereo unspecified) 2.3%
Cc1nn(-c2ccc(F)cc2)c(Cl)c1/C=C(/CCC(=O)O)c1nc2ccccc2s1 3.42%
COC(=O)c1ccc(CNC(=O)Cn2cc(C)c(=O)[nH]c2=O)cc1 -6.85%
O=C1NCC(Nc2ccccc2)C(=O)N1 (stereo unspecified) -4.85%

Source: PubChem BioAssay AID540336 (Broad Institute, 2011)
